From PubChem BioAssay (EPA / NIEHS)
Calls of active or inactive are those of the source. The calls were made as follows: active = hit-call score of the fitted dose curve at least 0.9, where 1 is the maximum; inactive = score below 0.9.

What was measured:
[1] = molecular target: Bile acid receptor (Homo sapiens) (UniProt Q96RI1); assay: ATG_IR1_CIS: Attagene CIS-FACTORIAL HepG2 Assay for human Nuclear Receptor Subfamily 1 Group H Member 4 (NR1H4), IR1 submotif (AID 2282946); conditions: IR1 reporter transcription, actives raise or lower the signal
Chain of Bile acid receptor (Homo sapiens) (Q96RI1 whole entry, looked up): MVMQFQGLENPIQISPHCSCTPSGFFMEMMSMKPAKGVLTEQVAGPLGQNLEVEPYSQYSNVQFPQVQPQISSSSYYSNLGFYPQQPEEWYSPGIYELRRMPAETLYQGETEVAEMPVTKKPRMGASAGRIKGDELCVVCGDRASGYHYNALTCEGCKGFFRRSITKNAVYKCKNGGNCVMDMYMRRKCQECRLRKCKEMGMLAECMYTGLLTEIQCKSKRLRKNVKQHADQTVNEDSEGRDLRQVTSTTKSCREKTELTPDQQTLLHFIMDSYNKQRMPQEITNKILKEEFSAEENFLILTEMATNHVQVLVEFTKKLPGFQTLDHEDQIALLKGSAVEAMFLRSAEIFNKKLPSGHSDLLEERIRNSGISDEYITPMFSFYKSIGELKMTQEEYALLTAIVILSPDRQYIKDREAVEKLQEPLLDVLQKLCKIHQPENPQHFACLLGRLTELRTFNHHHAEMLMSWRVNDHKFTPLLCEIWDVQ
Method in brief: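 Fluorescence of capillary-separated, HpaI-digested RT-PCR reporter products gave IR1-element mRNA induction in HepG2 cells 24 h after dosing. Endogenous transcription factors drove the cis-regulated reporters; activity was fitted bidirectionally against DMSO.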

[2] = ATG_ISRE_CIS: Attagene CIS-FACTORIAL HepG2 Assay for human Interferon Regulatory Factor 1 (IRF1) binding to an Interferon-Stimulated Response Element (ISRE) (AID 2282948); conditions: HepG2 ISRE cis-reporter (Attagene), mRNA transcription readout; actives raise or lower the signal
Method in brief: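 Uses HepG2 liver cells transfected with cis-regulated reporters and measures mRNA 24 h post-dosing through RT-PCR, primer-extension labelling and capillary electrophoresis, with DMSO as negative control.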

[3] = ATG_M_06_CIS: Attagene CIS-FACTORIAL HepG2 Assay for M06 Transcription Factor (Internal Marker) (AID 2282950); conditions: HepG2 Attagene CIS-FACTORIAL M06 internal marker reporter; actives raise or lower the signal
Method in brief: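 Fluorescence-labelled RT-PCR products from cis-promoter reporter units, cut with HpaI and resolved by capillary electrophoresis, give the signal. Cells are human HepG2, dosed for 24 h. Serves as background control, fitted relative to DMSO.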

[4] = molecular target: Hypoxia-inducible factor 1-alpha (Homo sapiens) (UniProt Q16665); assay: ATG_HIF1a_CIS: Attagene CIS-FACTORIAL HepG2 Assay for human Hypoxia Inducible Factor 1 (HIF1A) (AID 2282951); conditions: HepG2 Attagene cis-factorial HIF1a reporter transcription; actives raise or lower the signal
Chain of Hypoxia-inducible factor 1-alpha (Homo sapiens) (Q16665 whole entry, looked up): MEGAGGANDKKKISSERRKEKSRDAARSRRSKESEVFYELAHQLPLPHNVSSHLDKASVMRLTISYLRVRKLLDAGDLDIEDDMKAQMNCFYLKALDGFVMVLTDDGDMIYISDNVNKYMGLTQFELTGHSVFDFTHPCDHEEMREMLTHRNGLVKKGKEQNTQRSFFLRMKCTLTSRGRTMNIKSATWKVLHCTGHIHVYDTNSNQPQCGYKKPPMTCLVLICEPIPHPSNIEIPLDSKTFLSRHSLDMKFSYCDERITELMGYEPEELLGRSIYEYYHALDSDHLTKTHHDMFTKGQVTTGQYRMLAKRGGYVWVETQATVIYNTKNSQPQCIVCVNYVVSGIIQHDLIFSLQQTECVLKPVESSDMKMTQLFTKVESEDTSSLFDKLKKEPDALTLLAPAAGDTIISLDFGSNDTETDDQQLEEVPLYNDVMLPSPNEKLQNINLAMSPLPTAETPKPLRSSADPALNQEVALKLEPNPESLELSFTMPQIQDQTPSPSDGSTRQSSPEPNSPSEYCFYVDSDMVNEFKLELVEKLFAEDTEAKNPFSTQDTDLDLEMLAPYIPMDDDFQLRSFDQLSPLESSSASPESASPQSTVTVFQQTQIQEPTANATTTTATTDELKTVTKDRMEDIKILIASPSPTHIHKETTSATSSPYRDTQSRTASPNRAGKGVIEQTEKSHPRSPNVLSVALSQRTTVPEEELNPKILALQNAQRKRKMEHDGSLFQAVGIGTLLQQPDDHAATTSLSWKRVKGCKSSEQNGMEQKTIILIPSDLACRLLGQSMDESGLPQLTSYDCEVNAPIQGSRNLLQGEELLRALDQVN
Method in brief: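 RT-PCR/capillary electrophoresis fluorescence readout of reporter transcripts from endogenous-TF-driven cis elements in transfected HepG2 cells, 24 h exposure; activity fitted in both directions against DMSO controls.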

[5] = molecular target: Hepatocyte nuclear factor 6 (Homo sapiens) (UniProt Q9UBC0); assay: ATG_HNF6_CIS: Attagene CIS-FACTORIAL HepG2 Assay for human Hepatocyte Nuclear Factor 6 (HNF6) (AID 2282952); conditions: HepG2 Attagene cis-factorial HNF6 reporter transcription; actives raise or lower the signal
Chain of Hepatocyte nuclear factor 6 (Homo sapiens) (Q9UBC0 whole entry, looked up, the tested form may be a part): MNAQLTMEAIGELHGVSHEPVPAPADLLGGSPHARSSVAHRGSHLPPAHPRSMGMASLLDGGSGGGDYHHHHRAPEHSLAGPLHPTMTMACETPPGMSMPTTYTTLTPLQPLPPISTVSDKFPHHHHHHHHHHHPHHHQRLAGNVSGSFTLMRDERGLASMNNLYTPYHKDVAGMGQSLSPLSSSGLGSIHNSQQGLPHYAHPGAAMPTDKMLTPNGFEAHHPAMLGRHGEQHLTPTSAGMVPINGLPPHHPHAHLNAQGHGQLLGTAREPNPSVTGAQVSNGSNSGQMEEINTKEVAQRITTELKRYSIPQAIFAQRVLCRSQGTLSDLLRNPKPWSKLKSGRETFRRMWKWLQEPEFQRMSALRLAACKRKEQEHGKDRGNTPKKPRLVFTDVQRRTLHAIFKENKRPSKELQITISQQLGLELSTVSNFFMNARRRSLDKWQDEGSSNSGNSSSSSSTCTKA
Method in brief: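 First, HepG2 cells were transfected with the multiplexed cis reporter library and dosed with chemical for 24 h. Next, RNA was reverse-transcribed, PCR-amplified and fluorescently labelled. Finally, HpaI-digested fragments were read by capillary electrophoresis.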

[6] = molecular target: Heat shock factor protein 1 (Homo sapiens) (UniProt Q00613); assay: ATG_HSE_CIS: Attagene CIS-FACTORIAL HepG2 Assay for human Heat Shock Transcription Factor 1 (HSE) (AID 2282953); conditions: HepG2 HSE cis-reporter, Attagene RNA transcription; actives raise or lower the signal
Chain of Heat shock factor protein 1 (Homo sapiens) (Q00613 whole entry, looked up): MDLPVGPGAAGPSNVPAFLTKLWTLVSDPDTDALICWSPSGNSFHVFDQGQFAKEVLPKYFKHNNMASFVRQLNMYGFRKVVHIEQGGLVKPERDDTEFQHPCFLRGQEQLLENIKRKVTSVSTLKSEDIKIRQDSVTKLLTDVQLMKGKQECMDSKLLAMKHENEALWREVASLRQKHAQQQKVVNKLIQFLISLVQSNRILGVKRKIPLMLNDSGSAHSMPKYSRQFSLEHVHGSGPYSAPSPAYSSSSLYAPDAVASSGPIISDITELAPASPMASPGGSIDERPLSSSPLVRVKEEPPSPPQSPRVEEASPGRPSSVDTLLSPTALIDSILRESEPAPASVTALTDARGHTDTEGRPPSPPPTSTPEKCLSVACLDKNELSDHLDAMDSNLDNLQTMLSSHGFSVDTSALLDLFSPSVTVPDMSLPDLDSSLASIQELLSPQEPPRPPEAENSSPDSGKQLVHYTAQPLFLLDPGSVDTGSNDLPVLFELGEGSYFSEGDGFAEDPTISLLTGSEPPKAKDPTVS
Method in brief: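 After a 24 h incubation with test chemical, transfected HepG2 cells were harvested for RNA; reporter transcripts were measured by RT-PCR and capillary electrophoresis. Values reflect gain or loss of signal relative to DMSO.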

[7] = ATG_MRE_CIS: Attagene CIS-FACTORIAL HepG2 Assay for human Metal Responsive Element (MRE) (AID 2282954); conditions: HepG2 MRE cis-reporter transcription, Attagene multiplex; actives raise or lower the signal
Method in brief: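 Measured here is mRNA induction from an MRE cis-element reporter in HepG2 after 24 h, quantified by fluorescence of labelled RT-PCR products on capillary electrophoresis; gain- and loss-of-signal fits use DMSO as baseline.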

[8] = molecular target: Paired box protein Pax-6 (Homo sapiens) (UniProt P26367); assay: ATG_Pax6_CIS: Attagene CIS-FACTORIAL HepG2 Assay for human Paired Box 6 (PAX6) (AID 2282956); conditions: HepG2 CIS-FACTORIAL PAX6 reporter transcription, RNA readout; actives raise or lower the signal
Chain of Paired box protein Pax-6 (Homo sapiens) (P26367 whole entry, looked up): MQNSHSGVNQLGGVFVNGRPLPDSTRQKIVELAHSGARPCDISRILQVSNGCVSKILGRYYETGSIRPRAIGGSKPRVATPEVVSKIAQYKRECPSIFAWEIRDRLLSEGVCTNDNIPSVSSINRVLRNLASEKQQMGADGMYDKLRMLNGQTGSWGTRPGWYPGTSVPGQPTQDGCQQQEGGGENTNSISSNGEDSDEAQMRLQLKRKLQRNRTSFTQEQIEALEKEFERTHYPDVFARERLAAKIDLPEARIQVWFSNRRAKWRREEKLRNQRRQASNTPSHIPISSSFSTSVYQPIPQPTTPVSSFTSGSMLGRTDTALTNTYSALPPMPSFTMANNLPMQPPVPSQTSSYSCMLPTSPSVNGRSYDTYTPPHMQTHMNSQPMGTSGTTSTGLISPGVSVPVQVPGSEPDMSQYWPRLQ
Method in brief: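 DMSO-referenced bidirectional fits of reporter mRNA fluorescence; HepG2 with transient cis-promoter MRTUs, 24 h post-dose, RT-PCR plus capillary electrophoresis detection.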

[9] = ATG_PXRE_CIS: Attagene CIS-FACTORIAL HepG2 Assay for human Pregnane X Receptor Element (PXRE) (AID 2282957); conditions: HepG2 Attagene CIS-FACTORIAL PXRE reporter, mRNA; actives raise or lower the signal
Method in brief: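 After a 24 h chemical incubation, total RNA from transfected HepG2 cells was reverse-transcribed and reporter cDNA amplified, FAM-labeled, HpaI-digested and sized by capillary electrophoresis. DMSO served as baseline for bidirectional curve fitting.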

[10] = ATG_PPRE_CIS: Attagene CIS-FACTORIAL HepG2 Assay for human Peroxisome Proliferator-activated Response Element (PPRE) (AID 2282958); conditions: HepG2 PPRE cis-element reporter, Attagene transcription factor profiling; actives raise or lower the signal
Method in brief: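 Read-out: fluorescent reporter mRNA fragments resolved by capillary electrophoresis after RT-PCR. HepG2 cells carried transiently transfected PPRE-driven cis reporter constructs and were dosed for 24 h; gain or loss of signal fitted relative to DMSO.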

[11] = ATG_RORE_CIS: Attagene CIS-FACTORIAL HepG2 Assay for human RAR-related Orphan Receptor Element (RORE) (AID 2282959); conditions: HepG2 Attagene cis-factorial RORE reporter, mRNA; actives raise or lower the signal
Method in brief: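 Readout: fluorescent reporter mRNA by RT-PCR plus capillary electrophoresis, 24 h after dosing transfected HepG2 cells. Endogenous transcription factor activity on a cis promoter element is measured. Gain or loss of signal fitted against DMSO.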

[12] = ATG_Sox_CIS: Attagene CIS-FACTORIAL HepG2 Assay for human SRY-box transcription factor (SOX) (AID 2282960); conditions: HepG2 Attagene cis-factorial SOX reporter, mRNA; actives raise or lower the signal
Method in brief: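 Read-out: fluorescent RT-PCR products of SOX1-linked reporter transcripts resolved by capillary electrophoresis, fitted bidirectionally against DMSO. Transiently transfected HepG2 cells, 24 h after chemical exposure, endogenous transcription factor activity.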

[13] = molecular target: Transcription factor Sp1 (Homo sapiens) (UniProt P08047); assay: ATG_Sp1_CIS: Attagene CIS-FACTORIAL HepG2 Assay for human Specificity Protein 1 (Sp1) (AID 2282961); conditions: HepG2 Sp1 cis-reporter transcription, actives raise or lower the signal
Chain of Transcription factor Sp1 (Homo sapiens) (P08047 whole entry, looked up): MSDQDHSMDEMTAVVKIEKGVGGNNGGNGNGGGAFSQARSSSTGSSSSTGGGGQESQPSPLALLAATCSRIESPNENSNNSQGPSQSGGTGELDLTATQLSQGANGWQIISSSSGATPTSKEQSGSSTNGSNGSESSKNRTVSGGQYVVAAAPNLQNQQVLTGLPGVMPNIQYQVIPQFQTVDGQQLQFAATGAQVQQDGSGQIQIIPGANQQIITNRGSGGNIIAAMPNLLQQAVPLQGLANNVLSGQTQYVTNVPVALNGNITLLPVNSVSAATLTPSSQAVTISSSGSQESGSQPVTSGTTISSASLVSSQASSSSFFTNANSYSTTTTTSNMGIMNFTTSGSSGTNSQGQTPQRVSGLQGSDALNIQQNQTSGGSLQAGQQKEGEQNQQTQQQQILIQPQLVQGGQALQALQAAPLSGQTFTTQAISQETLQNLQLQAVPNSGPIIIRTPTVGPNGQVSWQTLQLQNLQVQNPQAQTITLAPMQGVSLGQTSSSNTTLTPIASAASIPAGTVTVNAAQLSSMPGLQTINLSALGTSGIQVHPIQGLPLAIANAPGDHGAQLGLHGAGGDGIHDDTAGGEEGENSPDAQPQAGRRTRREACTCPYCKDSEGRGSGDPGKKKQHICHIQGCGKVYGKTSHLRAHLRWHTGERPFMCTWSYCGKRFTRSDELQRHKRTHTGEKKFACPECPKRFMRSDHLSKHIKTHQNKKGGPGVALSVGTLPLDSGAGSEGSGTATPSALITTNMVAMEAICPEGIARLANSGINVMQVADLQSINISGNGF
Method in brief: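 Read-out: fluorescence of 6-FAM-labeled, HpaI-digested RT-PCR products separated by capillary electrophoresis. HepG2 cells carried transfected cis-element reporter units and were exposed to chemicals for 24 h; gain or loss of signal fitted relative to DMSO.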

[14] = ATG_SREBP_CIS: Attagene CIS-FACTORIAL HepG2 Assay for human Sterol Regulatory Element Binding (SREBP) (AID 2282962); conditions: HepG2 Attagene cis-factorial SREBP reporter, mRNA; actives raise or lower the signal
Method in brief: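 In this cis-format assay, HepG2 liver cells express reporters controlled by promoter elements responsive to native transcription factors. Exposure lasts 24 h; reporter mRNA fluorescence from capillary electrophoresis gives the signal, fitted bidirectionally against DMSO.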

[15] = molecular target: Signal transducer and activator of transcription 3 (Homo sapiens) (UniProt P40763); assay: ATG_STAT3_CIS: Attagene CIS-FACTORIAL HepG2 Assay for human Signal Transducer and Activator of Transcription 3 (STAT3) (AID 2282963); conditions: HepG2, Attagene cis-factorial STAT3 reporter transcription; actives raise or lower the signal
Chain of Signal transducer and activator of transcription 3 (Homo sapiens) (P40763 whole entry, looked up, the tested form may be a part): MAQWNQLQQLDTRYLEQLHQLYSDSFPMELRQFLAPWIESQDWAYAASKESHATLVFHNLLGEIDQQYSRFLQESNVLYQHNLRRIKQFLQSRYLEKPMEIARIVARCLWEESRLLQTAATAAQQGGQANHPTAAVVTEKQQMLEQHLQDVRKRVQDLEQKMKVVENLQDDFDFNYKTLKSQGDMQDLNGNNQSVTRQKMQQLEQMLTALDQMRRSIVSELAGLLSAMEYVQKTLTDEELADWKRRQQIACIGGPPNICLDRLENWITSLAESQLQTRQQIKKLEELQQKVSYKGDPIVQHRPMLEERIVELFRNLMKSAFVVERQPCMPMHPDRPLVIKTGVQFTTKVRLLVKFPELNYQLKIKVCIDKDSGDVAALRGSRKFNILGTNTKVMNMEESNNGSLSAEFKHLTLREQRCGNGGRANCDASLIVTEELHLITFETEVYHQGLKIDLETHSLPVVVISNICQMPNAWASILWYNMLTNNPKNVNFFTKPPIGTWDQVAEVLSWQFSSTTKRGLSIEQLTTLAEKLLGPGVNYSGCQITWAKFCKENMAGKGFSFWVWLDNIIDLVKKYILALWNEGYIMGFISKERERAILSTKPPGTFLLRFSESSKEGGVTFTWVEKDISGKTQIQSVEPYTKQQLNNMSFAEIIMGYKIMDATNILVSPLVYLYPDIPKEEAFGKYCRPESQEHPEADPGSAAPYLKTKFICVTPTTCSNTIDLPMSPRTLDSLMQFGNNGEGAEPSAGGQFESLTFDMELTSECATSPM
Method in brief: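 Fluorescence intensity of 6-FAM-labelled reporter fragments, separated by capillary electrophoresis after RT-PCR, gave the signal. Cells were HepG2 transfected with cis-element reporter units and treated 24 h; fitting was bidirectional relative to DMSO.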

[16] = ATG_TA_CIS: Attagene CIS-FACTORIAL HepG2 Assay for human TA Basal Promoter (AID 2282964); conditions: HepG2 Attagene CIS-factorial TA basal promoter reporter; actives raise or lower the signal
Method in brief: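 Multiplexed mRNA reporter assay, HepG2, 24 h. Reporter cDNA amplified, 6-FAM primer-extended, HpaI-cut, CE-sized; DMSO = negative control and baseline.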

[17] = ATG_TCF_b_cat_CIS: Attagene CIS-FACTORIAL HepG2 Assay for human T-Cell-Factor with beta-catenin (TCF/b-cat) (AID 2282965); conditions: HepG2 TCF/beta-catenin cis-reporter transcription, actives raise or lower the signal
Method in brief: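 HepG2 cells transiently transfected with cis-promoter-driven multiplexed reporter units; reporter mRNA measured 24 h after dosing by RT-PCR, FAM labelling, HpaI digestion and capillary electrophoresis. Bidirectional fitting relative to DMSO baseline.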

[18] = ATG_GRE_CIS: Attagene CIS-FACTORIAL HepG2 Assay for human Glucocorticoid Response Elements (GRE) (AID 2282947); conditions: HepG2 GRE cis-reporter, Attagene multiplex mRNA; actives raise or lower the signal
Method in brief: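 Fluorescence intensity of reporter-specific cDNA fragments, separated by capillary electrophoresis, provides the signal. Constructs carry cis-regulating promoters in transiently transfected HepG2 liver cells; 24 h incubation; fitting is bidirectional against DMSO.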

[19] = ATG_M_32_CIS: Attagene CIS-FACTORIAL HepG2 Assay for M32 Transcription Factor (Internal Marker) (AID 2282949); conditions: HepG2 Attagene cis-factorial M32 reporter, mRNA; actives raise or lower the signal;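 also: background control marker of the multiplexed CIS panel rather than a real target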
Method in brief: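 HepG2 human liver cells transiently transfected with cis-promoter-driven multiple reporter transcription units, dosed 24 h. Reporter mRNA quantified by RT-PCR, FAM-labelled primer extension, HpaI digest and capillary electrophoresis; bidirectional fit versus DMSO baseline.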

[20] = ATG_PBREM_CIS: Attagene CIS-FACTORIAL HepG2 Assay for human Phenobarbital-responsive Enhancer Module (PBREM) (AID 2282955); conditions: HepG2 PBREM cis-reporter, Attagene multiplexed transcription; actives raise or lower the signal
Method in brief: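 Reporter mRNA read by RT-PCR, 6-FAM primer extension, HpaI digestion and capillary electrophoresis. Transfected HepG2 cells, 24 h compound exposure. Gain or loss of signal fitted bidirectionally relative to DMSO baseline.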

Measured: AC50

Nc1ccc(Cl)cc1C(=O)c1ccccc1
active: [7] 25.6 µM | [8] 29.6 µM | [9] 6.6 µM | [11] 15 µM | [16] 21.8 µM | [17] 39.6 µM
not listed: [18] | [19] | [20]
inactive: all other assays above

CC(=O)C(Cl)C(=O)N(C)C (configuration not stated)
active: [7] 100 µM
not listed: [1] | [9]
inactive: all other assays above

O=C(NCO)NCO
active: [9] 27.2 µM
not listed: [1]
inactive: all other assays above

COC[C@H](C)N(C(=O)CCl)c1c(C)csc1C
not listed: [9] | [18] | [19] | [20]
inactive: all other assays above

O=C(CCl)CCl
active: [18] 33.4 µM | [2] 33.4 µM | [19] 54.6 µM | [4] 45.6 µM | [5] 33.4 µM | [6] 58.7 µM | [7] 48.9 µM | [8] 41.3 µM | [9] 49.3 µM | [13] 33.4 µM | [14] 46 µM
inactive: [3] | [10] | [11] | [12] | [15] | [16]

Clc1nc(Cl)nc(Cl)n1
active: [6] 144 µM | [9] 34.9 µM
not listed: [1] | [17] | [18]
inactive: all other assays above

C=CC(=O)OCCCCCC(C)C
not listed: [9] | [18] | [19] | [20]
inactive: all other assays above

CCCCC(CC)CO[N+](=O)[O-] (configuration not stated)
active: [4] 4.37 µM | [5] 151 µM | [11] 99.5 µM
not listed: [1] | [20]
inactive: all other assays above

CCCCCCCCC(=O)NCc1ccc(O)c(OC)c1
active: [6] 125 µM | [7] 131 µM | [9] 26.2 µM
not listed: [1] | [4] | [17]
inactive: all other assays above

O=C/C=C/c1ccccc1
active: [9] 9.96 µM
not listed: [1]
inactive: all other assays above

Cc1ccc2ccccc2c1C
active: [9] 10.1 µM
not listed: [1] | [5] | [17]
inactive: all other assays above

ClCC(Cl)CCl
not listed: [1] | [10] | [17]
inactive: all other assays above

OCC(O)CCl (configuration not stated)
not listed: [1] | [19]
inactive: all other assays above

CC(=O)C=C(C)C
not listed: [1] | [10]
inactive: all other assays above

CCOP(=S)(OCC)SCSP(=S)(OCC)OCC
active: [20] 1.06 µM | [9] 0.192 µM
not listed: [1] | [19]
inactive: all other assays above
